Assay results from the supplement of paper PMC10849652.
About 7,900 targets were measured; listed, in parts, are those with a hit and a random draw of the rest. About 0.6% of all pairs of compound and target were hits. A number with no mark means an inactive call.

Tests used:
Test in all cases: log2 fold change, soluble protein after heating vs DMSO (PISA); higher = thermal stabilisation; K562 cells, 10 uM, 30 min; active = over 0.2 and 3.5 SD of the protein, either way, in both replicates (recomputed)
[1] = compound: CC1=C(C=C(C=C1)NC(=O)C2=CC(=CC=C2)C(C)(C)C#N)NC3=CC4=C(C=C3)N=CN(C4=O)C
Method in brief: (§1)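 Thermal stability values are relative to control samples and come from duplicates. They are expressed as log2 fold changes. For measurement, K562 cells (2×10^6 cells/mL) received 10 μM compound for 30 min, and aliquots were heated for 3 min over 48°C-58°C, pooled, and extracted at 4°C in PBS with 0.5% NP-40. Soluble protein, the supernatant after 21,000xg for 90 min, was quantified by TMTpro 16plex LC-MS/MS with equalised channel sums.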

[2] = compound: CC1=C(C=C(C=C1)NC(=O)C2=CC(=CC=C2)N(C)C)NC(=O)C3=CC=C(C=C3)O
Method in brief: as §1

[3] = compound: CC1=CC=C(C=C1)SC2=C3C=C(SC3=CN=C2)C(=O)N
Method in brief: as §1

[4] = compound: CC1=NC(=CC=C1)C2=C(N=C(N2)C(C)(C)C)C3=CC4=NC=CN=C4C=C3
Method in brief: as §1

Nexturastat A = compound: CCCCN(Cc1ccc(C(=O)NO)cc1)C(=O)Nc1ccccc1 [Nexturastat A]
Method in brief: as §1

vemurafenib = compound: CCCS(=O)(=O)Nc1ccc(F)c(C(=O)c2c[nH]c3ncc(-c4ccc(Cl)cc4)cc23)c1F [vemurafenib]
Method in brief: as §1

[5] = compound: CCCS(=O)(=O)Nc1ccc(F)c(C(=O)c2c[nH]c3ncc(Cl)cc23)c1F
Method in brief: as §1

[6] = compound: CCCc1cc(C)[nH]c(=O)c1CNC(=O)c1cc(-c2ccnc(N3CCN(C)CC3)c2)cc2c1cnn2C(C)C
Method in brief: as §1

givinostat = compound: CCN(CC)Cc1ccc2cc(COC(=O)Nc3ccc(C(=O)NO)cc3)ccc2c1 [givinostat]
Method in brief: as §1

barasertib = compound: CCN(CCCOc1ccc2c(Nc3cc(CC(=O)Nc4cccc(F)c4)[nH]n3)ncnc2c1)CCOP(=O)(O)O [barasertib]
Method in brief: as §1

[7] = compound: CC[C@@H]1C(=O)N(C)c2cnc(Nc3ccc(C(=O)NC4CCN(C)CC4)cc3OC)nc2N1C1CCCC1
Method in brief: as §1

volasertib = compound: CC[C@@H]1C(=O)N(C)c2cnc(Nc3ccc(C(=O)N[C@H]4CC[C@H](N5CCN(CC6CC6)CC5)CC4)cc3OC)nc2N1C(C)C [volasertib]
Method in brief: as §1

[8] = compound: CC[C@H](C)N1C=C(C2=C(C=C(C=C21)C3=CN=C(C=C3)N4CCNCC4)C(=O)NCC5=C(C=C(NC5=O)C)C)C
Method in brief: as §1

epoxomicin = compound: CC[C@H](C)[C@@H](C(=O)N[C@@H]([C@@H](C)O)C(=O)N[C@@H](CC(C)C)C(=O)[C@]1(CO1)C)NC(=O)[C@H]([C@@H](C)CC)N(C)C(=O)C [epoxomicin]
Method in brief: as §1

[9] = compound: CCn1c(C(=O)N(C2CC2)C2CC2)cc2c3c(ncn3C)c(Nc3cc(C)n(C)n3)nc21
Method in brief: as §1

[10] = compound: CCn1cc(-c2ccnc3[nH]c(-c4cccc(CN(C)C)c4)cc23)c(-c2ccc(NC(=O)N(C)C)cc2)n1
Method in brief: as §1

[11] = compound: CN(C)CC(=O)Nc1ccc2[nH]c(=O)c3ccccc3c2c1
Method in brief: as §1

rosiglitazone = compound: CN(CCOC1=CC=C(C=C1)C[C@H]2C(=O)NC(=O)S2)C3=CC=CC=N3 (racemic) [rosiglitazone]
Method in brief: as §1

[12] = compound: CN1C2=C(C3=C1C(=O)N(N=C3)CC4=CC(=CC=C4)N)SC(=C2)S(=O)C
Method in brief: as §1

[13] = compound: CN1CCC(CNc2ccc3ncc(-c4cccc(OC(F)(F)F)c4)n3n2)CC1
Method in brief: as §1

Sequence of UniProt Q08334 (Q08334 whole entry, looked up): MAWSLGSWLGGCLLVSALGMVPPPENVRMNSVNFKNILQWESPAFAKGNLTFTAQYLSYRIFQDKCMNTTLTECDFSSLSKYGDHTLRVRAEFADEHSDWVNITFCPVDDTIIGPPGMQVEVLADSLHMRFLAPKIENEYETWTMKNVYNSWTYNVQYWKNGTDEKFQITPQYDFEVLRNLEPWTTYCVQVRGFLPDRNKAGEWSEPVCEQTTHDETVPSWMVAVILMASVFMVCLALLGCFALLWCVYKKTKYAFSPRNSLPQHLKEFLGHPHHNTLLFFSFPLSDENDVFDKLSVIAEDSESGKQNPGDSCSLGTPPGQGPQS
Sequence of UniProt Q93074 (Q93074 whole entry, looked up): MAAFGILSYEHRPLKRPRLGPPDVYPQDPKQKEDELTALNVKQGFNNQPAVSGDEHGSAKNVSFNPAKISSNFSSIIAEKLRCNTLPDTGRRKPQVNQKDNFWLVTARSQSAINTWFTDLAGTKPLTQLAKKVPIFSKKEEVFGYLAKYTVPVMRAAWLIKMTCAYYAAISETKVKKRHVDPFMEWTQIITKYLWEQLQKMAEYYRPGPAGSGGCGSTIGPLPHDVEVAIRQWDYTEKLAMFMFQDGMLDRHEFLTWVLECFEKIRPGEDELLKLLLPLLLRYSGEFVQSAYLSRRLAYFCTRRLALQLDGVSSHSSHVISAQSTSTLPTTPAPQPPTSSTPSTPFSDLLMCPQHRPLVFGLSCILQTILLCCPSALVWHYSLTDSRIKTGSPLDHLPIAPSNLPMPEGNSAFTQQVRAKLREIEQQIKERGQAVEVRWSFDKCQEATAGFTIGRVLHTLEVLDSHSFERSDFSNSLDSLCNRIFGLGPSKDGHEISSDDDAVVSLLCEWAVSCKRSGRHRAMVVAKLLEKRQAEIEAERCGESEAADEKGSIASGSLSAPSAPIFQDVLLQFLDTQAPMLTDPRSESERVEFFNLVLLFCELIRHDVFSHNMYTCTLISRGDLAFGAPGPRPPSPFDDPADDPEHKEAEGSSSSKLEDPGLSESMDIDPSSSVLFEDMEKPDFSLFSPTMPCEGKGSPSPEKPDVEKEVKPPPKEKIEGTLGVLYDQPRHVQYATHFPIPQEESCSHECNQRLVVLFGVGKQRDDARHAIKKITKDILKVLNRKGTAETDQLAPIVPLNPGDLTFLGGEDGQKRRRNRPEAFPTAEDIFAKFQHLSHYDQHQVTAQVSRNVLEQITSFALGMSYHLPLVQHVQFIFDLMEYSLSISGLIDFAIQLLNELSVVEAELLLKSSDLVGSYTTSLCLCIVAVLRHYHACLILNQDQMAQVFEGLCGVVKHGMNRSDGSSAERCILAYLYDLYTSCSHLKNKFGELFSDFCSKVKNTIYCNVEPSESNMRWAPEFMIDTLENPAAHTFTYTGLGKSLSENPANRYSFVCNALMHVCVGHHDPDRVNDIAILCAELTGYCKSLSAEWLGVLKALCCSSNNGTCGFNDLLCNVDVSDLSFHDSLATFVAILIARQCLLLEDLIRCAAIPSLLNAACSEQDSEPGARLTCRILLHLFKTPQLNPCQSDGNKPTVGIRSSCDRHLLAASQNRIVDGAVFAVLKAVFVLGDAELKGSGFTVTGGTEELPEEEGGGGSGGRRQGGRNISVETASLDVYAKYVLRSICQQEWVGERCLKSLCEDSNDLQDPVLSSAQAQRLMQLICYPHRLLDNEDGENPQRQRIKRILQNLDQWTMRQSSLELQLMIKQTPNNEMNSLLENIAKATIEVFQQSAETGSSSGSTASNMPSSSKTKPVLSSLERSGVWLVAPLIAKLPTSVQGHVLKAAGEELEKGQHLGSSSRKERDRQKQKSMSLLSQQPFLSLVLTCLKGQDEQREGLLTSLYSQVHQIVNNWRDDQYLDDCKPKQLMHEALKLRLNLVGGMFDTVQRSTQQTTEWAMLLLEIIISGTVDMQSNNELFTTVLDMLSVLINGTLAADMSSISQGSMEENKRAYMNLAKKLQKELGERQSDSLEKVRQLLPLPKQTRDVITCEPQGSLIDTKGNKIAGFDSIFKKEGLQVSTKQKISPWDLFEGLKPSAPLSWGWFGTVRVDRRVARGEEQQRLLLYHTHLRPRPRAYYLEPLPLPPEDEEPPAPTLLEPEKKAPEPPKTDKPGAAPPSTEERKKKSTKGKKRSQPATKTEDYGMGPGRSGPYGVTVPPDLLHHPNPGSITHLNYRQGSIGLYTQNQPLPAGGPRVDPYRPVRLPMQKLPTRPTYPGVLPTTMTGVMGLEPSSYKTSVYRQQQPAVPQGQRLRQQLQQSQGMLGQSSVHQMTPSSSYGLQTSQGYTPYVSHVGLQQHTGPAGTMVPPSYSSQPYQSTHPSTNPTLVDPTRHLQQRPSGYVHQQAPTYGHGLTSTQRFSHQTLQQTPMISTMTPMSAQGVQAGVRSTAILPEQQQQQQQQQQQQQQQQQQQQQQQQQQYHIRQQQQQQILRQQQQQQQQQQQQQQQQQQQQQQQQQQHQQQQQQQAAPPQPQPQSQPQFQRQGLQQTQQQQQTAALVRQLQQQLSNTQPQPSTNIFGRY
Sequence of UniProt Q07666 (Q07666 whole entry, looked up): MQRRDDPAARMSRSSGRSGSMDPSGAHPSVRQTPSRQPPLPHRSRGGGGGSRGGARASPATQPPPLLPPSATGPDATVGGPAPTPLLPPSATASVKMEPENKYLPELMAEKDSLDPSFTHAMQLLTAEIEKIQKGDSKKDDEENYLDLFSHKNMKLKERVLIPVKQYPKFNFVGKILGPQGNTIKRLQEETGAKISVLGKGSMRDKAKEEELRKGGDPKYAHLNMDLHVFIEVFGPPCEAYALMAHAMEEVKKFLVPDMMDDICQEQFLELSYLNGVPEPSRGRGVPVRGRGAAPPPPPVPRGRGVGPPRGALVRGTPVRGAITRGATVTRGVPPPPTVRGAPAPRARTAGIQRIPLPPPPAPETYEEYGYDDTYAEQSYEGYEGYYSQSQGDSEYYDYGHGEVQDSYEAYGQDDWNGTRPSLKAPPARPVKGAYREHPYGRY
Sequence of UniProt Q96PV6 (Q96PV6 whole entry, looked up): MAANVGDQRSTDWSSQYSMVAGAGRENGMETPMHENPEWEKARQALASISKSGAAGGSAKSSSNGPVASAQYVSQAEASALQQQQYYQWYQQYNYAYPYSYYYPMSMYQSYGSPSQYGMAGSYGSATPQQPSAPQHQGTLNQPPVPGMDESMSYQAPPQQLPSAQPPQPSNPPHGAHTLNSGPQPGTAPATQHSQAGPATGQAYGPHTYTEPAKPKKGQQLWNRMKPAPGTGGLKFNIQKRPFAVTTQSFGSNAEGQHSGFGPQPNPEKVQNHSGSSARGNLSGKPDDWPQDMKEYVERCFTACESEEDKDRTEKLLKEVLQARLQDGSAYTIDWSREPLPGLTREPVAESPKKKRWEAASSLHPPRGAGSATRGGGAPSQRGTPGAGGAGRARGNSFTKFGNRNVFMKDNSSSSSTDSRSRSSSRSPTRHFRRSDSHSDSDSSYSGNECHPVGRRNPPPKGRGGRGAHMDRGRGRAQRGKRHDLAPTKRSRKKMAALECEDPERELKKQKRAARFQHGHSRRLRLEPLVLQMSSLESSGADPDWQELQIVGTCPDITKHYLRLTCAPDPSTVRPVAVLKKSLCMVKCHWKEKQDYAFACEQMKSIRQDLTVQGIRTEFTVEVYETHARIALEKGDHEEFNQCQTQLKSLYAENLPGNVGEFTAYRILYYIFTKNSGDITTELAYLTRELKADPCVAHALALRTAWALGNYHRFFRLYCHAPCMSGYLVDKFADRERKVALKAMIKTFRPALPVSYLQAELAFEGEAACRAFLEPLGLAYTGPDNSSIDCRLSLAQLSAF
Sequence of UniProt O43513 (O43513 whole entry, looked up): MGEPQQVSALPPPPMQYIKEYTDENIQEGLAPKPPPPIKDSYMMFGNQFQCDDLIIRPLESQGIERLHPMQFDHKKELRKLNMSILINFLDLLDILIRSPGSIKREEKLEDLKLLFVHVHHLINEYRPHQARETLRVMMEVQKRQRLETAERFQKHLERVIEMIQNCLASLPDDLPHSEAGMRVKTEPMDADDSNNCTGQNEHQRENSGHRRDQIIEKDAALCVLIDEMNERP
Sequence of UniProt Q8WVP7 (Q8WVP7 whole entry, looked up): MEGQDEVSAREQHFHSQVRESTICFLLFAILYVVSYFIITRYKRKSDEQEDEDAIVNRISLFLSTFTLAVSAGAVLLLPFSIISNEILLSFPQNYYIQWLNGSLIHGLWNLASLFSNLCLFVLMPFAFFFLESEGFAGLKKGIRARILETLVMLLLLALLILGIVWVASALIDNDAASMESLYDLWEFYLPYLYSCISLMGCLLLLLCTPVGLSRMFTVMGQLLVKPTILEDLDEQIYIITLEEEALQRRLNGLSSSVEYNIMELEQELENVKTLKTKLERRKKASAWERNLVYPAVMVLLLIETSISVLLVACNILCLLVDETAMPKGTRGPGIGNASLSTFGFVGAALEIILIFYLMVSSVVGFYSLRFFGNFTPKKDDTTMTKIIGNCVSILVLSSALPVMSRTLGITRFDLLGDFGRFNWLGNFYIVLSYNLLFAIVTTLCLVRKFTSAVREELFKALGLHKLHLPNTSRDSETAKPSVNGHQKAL
Sequence of UniProt P52294 (P52294 whole entry, looked up): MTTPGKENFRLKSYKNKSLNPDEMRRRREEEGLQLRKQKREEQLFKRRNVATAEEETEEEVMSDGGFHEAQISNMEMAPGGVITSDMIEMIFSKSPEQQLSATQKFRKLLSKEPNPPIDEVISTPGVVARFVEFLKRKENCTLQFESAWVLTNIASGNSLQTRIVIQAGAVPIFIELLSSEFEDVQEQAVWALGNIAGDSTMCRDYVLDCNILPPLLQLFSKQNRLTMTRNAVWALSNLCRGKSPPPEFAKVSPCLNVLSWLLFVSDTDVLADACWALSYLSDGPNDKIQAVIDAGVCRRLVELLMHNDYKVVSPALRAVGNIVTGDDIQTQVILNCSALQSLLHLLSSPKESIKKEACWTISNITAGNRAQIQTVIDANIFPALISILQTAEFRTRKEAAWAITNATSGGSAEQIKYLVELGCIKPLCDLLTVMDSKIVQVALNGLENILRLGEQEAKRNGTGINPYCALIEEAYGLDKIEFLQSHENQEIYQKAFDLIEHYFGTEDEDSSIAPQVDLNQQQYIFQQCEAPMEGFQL

Target	log2 fold change [1]	log2 fold change [2]	log2 fold change [3]	log2 fold change [4]	log2 fold change (Nexturastat A)	log2 fold change (vemurafenib)	log2 fold change [5]	log2 fold change [6]	log2 fold change (givinostat)	log2 fold change (barasertib)	log2 fold change [7]	log2 fold change (volasertib)	log2 fold change [8]	log2 fold change (epoxomicin)	log2 fold change [9]	log2 fold change [10]	log2 fold change [11]	log2 fold change (rosiglitazone)	log2 fold change [12]	log2 fold change [13]
KPNA1 (UniProt P52294)	-0.034	-0.056	-0.021	-0.041	0.084	0.035	0.026	0.034	0.086	0.012	-0.039	-0.312 (active)	0.115	-0.051	0.022	0.004	0.055	0.055	0.104	-0.082
KCTD2 (UniProt Q14681)	-0.421	0.087	-0.343	-0.084	0.072	-0.164	-0.468	-0.163	0.078	0.018	0.003	0.029	-0.033	-0.052	0.007	-0.024	-0.068	-0.024	0.049	-0.623
KHDRBS1 (UniProt Q07666)	0.086	-0.006	-0.082	0.111	0.077	0.075	-0.068	0.034	0.005	-0.106	0.148	0.106	0.074	-0.029	0.016	-0.096	-0.007	-0.028	-0.04	0.116
KEAP1 (UniProt Q14145)	-0.024	0.032	0.005	-0.009	0.038	0.054	0.101	0.004	0.034	0.082	-0.026	-0.357 (active)	-0.034	-0.024	-0.017	0.019	0.033	0.024	0.056	0.053
LENG8 (UniProt Q96PV6)	0.112	-0.201	–	0.009	-0.139	0.146	–	0.066	0.09	0.173	-0.029	–	-0.009	0.101	0.005	0.073	0.065	0.017	-0.225	-0.238
ILRUN (UniProt Q9H6K1)	0.06	-0.02	0.088	0.005	0.072	0.059	0.135	-0.026	-0.051	-0.044	-0.079	-0.429 (active)	0.024	0.042	-0.013	–	0.016	-0.019	-0.09	–
MED7 (UniProt O43513)	0.049	-0.023	-0.009	0.015	0.212	-0.021	-0.093	–	-0.008	-0.149	–	0.139	-0.287	0.127	0.015	–	0.021	-0.059	-0.172	–
LRFN1 (UniProt Q9P244)	0.052	0.076	0.02	-0.101	0.241	-0.031	0.054	–	-0.025	0.037	-0.015	0.033	–	-0.125	0.07	–	0.134	0.006	0.069	–
MED12 isoform 2 (UniProt Q93074)	0.034	-0.202	-0.015	-0.09	0.012	–	0.071	0.023	0.106	-0.135	-0.055	-0.211	0.091	-0.17	0.083	0.086	–	0.074	0.154	-0.071
LMBR1 isoform 3 (UniProt Q8WVP7)	-0.156	0.17	0.128	0.036	0.134	0.049	0.175	-0.086	0	-0.007	–	-0.452	–	0.26	-0.074	-0.456	0.049	-0.037	0.033	-0.314
MAP4 isoform 5 (UniProt P27816)	0.013	0.055	-0.173	–	0.105	–	-0.01	-0.161	-0.028	-0.114	-0.001	-0.046	-0.258	0.134	-0.03	–	–	0.008	–	–
LPIN3 isoform 2 (UniProt Q9BQK8)	-0.152	0.005	-0.04	–	-0.014	-0.001	-0.069	-0.014	-0.006	-0.054	0.016	-0.015	0.04	0.073	-0.048	-0.078	-0.054	0.135	0.002	-0.27 (active)
IKZF1 isoform 2 (UniProt Q13422)	0.141	-0.068	–	–	–	0.095	–	-0.002	-0.135	-0.08	–	–	-0.011	–	-0.034	–	-0.043	0.078	–	–
MED17 (UniProt Q9NVC6)	0.042	-0.03	-0.186	0.005	0.052	0.071	-0.168	0.025	-0.014	–	-0.011	-0.021	-0.008	-0.015	-0.027	0.08	0.037	–	0.036	-0.134
ITGA2B (UniProt P08514)	-0.071	0.064	-0.058	-0.052	0.121	-0.105	0.134	–	0.09	–	–	0.134	-0.211	-0.089	-0.011	-0.173	0.067	–	0.117	-0.07
MAML1 (UniProt Q92585)	-0.05	-0.035	–	0.199	0.039	0.038	–	–	0.299	–	–	–	–	0.059	-0.092	–	-0.055	–	–	–
IL10RB (UniProt Q08334)	0.19	–	-0.012	-0.17	0.082	-0.004	0.018	–	0.088	0.063	0.045	-0.086	0.05	0.056	-0.089	-0.247	-0.018	0.087	0.007	0.084
LRBA, A0A494BZW2	-0.082	0.06	-0.048	0.078	-0.264	–	0.272	0.038	0.264	0.026	-0.04	-0.025	0.007	-0.03	-0.193	-0.039	–	0.011	0.043	-0.115
MAP4K5 (UniProt Q9Y4K4)	0.01	0.082	0.025	-0.012	-0.042	-0.025	-0.008	-0.047	-0.024	0.1	–	-0.135	-0.004	-0.014	-0.084	-0.126	-0.026	-0.005	–	0.051
